In the library only some 28% were active in any assay of this set; here they are far more common.
CYP2C19 inh: human CYP2C19 inhibition | 21% of 96,000 active | AID 778 | inhibition, % at 5 µM | P33261 | CYP2C19 Supersomes, luciferin-H EGE luminescence, 30 min;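 active means CYP2C19 inhibition above a set limit at 5 µM in the primary screen, cut at about 50% in these data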;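 further: plate controls were negative control wells for no effect and 2.5 mM tranylcypromine positive control for full effect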
Target sequence (P33261 whole entry, looked up): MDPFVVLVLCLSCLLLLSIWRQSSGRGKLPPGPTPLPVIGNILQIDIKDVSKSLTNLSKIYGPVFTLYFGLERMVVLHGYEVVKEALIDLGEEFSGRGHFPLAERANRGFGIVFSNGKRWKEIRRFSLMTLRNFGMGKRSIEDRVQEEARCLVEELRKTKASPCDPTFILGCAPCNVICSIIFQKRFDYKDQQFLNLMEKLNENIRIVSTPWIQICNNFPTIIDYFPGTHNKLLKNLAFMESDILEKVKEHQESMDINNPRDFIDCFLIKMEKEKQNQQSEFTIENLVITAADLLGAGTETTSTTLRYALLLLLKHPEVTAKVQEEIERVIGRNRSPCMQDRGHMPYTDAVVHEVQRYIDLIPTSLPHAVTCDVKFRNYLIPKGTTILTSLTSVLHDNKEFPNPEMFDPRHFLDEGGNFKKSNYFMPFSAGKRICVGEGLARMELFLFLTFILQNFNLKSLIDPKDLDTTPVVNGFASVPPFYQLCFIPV
CD11b adhes inh: CD11b/CD18-fibrinogen binding inhibition; P05107+P11215; K562 CD11b/CD18 adhesion to fibrinogen, ATPlite luminescence; Mn2+ added to activate the integrin; inhibition, % at 10 µM; 0.54% of 93,000 active;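 active means primary inhibition of 50% or more at 10 µM, then 40% or more on retest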
CYP2C19 act: activators of human cytochrome P450 2C19. recombinant CYP2C19, luciferin-H EGE luminescence; stronger effect = higher value; 0 = fully inhibited enzyme, 1 = untreated enzyme. activation factor at 5 µM. 96,000 tested, under 10 active. AID 1025;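 active means activation factor of at least 2 at 5 µM in the primary screen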;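 further: 0 = wells with 2.5 mM tranylcypromine and 1 = vehicle-only wells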
CYP2C9 inh: human CYP2C9 inhibition; CYP2C9 Supersomes, luciferin-H conversion, luminescence; inhibition, % at 5 µM; 20% of 96,000 active; P11712;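 active means blocking of liver enzyme CYP2C9 beyond about 50% at 5 µM, limit read from the data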
CYP2C9 act: CYP2C9 (human) activation; P11712; recombinant CYP2C9, luciferin-H conversion, luminescence; stronger effect = higher value; factor 1 = untreated enzyme, 0 = blocked; activation factor at 5 µM; 1.4% of 96,000 active;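 active means activation factor of 2 or more for CYP2C9 at a 5 µM dose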;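 further: 0 = sulfaphenazole-blocked wells and 1 = vehicle-only wells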
CD11b adhes enh: increases human CD11b/CD18 adhesion to fibrinogen; P05107+P11215; K562 CD11b/CD18 adhesion to fibrinogen, ATPlite luminescence; activation, % at 10 µM; 0.07% of 93,000 active; AID 1499;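 active means 10 µM primary screen giving 50% or more activity, confirmed by 40% or more on retest at that dose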
Numbers without * were called inactive; / = no result shown.

SMILES	CYP2C19 inh	CD11b adhes inh	CYP2C19 act	CYP2C9 inh	CYP2C9 act	CD11b adhes enh
CC(C)(C)c1ccc(C2CC2C(=O)N/N=C\c2cc3ccccc3nc2Cl)cc1 (centres undefined)	24	/	0.8	62*	0.4	/
COC(=O)c1ccc(Oc2c(C(F)(F)F)oc3c(CN4CCN(C)CC4)c(O)ccc3c2=O)cc1	10	/	0.9	1	1	/
C=CCSC1=C(C#N)C(c2ccccc2)CC(=O)N1 (centres undefined)	80*	-4	0.2	65*	0.3	4
COc1ccc(C(=O)COC(=O)CSCc2c(C)noc2C)cc1OC	64*	-6	0.4	34	0.7	-5
CC(NC(=O)CN1CCc2ccccc21)c1ccccc1 (centres undefined)	/	2	/	/	/	-2
CC(C)NS(=O)(=O)c1ccc(NC(=O)C2CC3C=CC2C3)cc1 (centres undefined)	16	/	0.8	22	0.8	/
O=C(C1CCN(S(=O)(=O)c2ccc(F)cc2)CC1)N1CCOCC1	20	1	0.8	-8	1.1	0
CCOC(=O)c1cnc2c(C#N)c(C)nn2c1-c1ccccc1	95*	-4	0.1	11	0.9	-1
O=C(NCc1ccccc1)NC(=O)c1ccccc1	37	-25	0.6	5	1	2
Cc1c(C(=O)N2CCCCCC2)nnn1-c1nonc1N	7	14	0.9	-10	1.1	0
COC(=O)C(C)N(C(=O)c1ccc(Cl)cc1)c1c(C)cccc1C (centres undefined)	36	-11	0.6	32	0.7	2
COC(=O)CSc1nnc([C@H](CC(C)C)NC(=O)OC(C)(C)C)o1	66*	-14	0.3	6	0.9	-5
COc1ccc(-c2noc(CSc3nc4ccccc4c(=O)n3-c3ccccc3)n2)cc1OC	43	-14	0.6	69*	0.3	7
O=C(N1CCOCC1)N1CCN(c2ccccc2F)CC1	11	2	0.9	-9	1.1	-4
Cc1cc2oc(=O)cc(CN3CCN(Cc4ccccc4)CC3)c2cc1Cl	23	/	0.8	-15	1.1	/
O=C1CCCCCCC1Sc1ccccc1[N+](=O)[O-] (centres undefined)	50*	-17	0.5	-16	1.2	4
COc1ccc(NC(=O)Cn2c(=O)n(CC(=O)NCc3ccco3)c(=O)c3ccccc32)cc1	0	/	1	9	0.9	/
COC(=O)c1ccc(NC(=S)NCCc2cccc(C)c2)cc1	77*	-6	0.2	79*	0.2	-2
COc1ccc(Cl)cc1N(CC(=O)N1CCC(C)CC1)S(C)(=O)=O	13	-2	0.9	-5	1	0
COc1ccc2c(c1)C(C)CC(C)(C)N2C(=O)CSc1ncn[nH]1 (centres undefined)	88*	-1	0.1	64*	0.4	-3
COc1cccc(CNC(=O)Nc2cccs2)c1	86*	-16	0.1	54*	0.5	1
O=C(O)C(CCCCN1C(=O)c2ccccc2C1=O)N1C(=O)c2ccccc2C1=O (centres undefined)	2	6	1	35	0.7	-1
COc1cccc(NC(=O)c2ccccc2-c2nc(-c3cccc(C)c3)no2)c1	36	-3	0.6	61*	0.4	-3
Cn1cccc1Cc1nnc(SCC(=O)NCc2ccccc2Cl)n1-c1ccc(F)cc1	52*	-3	0.5	62*	0.4	3
O=C(CN1CCCCC1)Nc1ccc(NC(=O)c2ccc(Cl)cc2)cc1Cl	18	/	0.8	16	0.8	/
SMILES	CYP2C19 inh	CD11b adhes inh	CYP2C19 act	CYP2C9 inh	CYP2C9 act	CD11b adhes enh
COc1ccc(-c2cc(C(=O)NCCN3CCOCC3)c3ccccc3n2)cc1	24	-4	0.8	52*	0.5	-3
Cn1cc(SCC(=O)N2CCOCC2)c2ccccc21	90*	7	0.1	-25	1.3	0
O=C(CN1C(=O)COc2ccccc21)NCCCN1CCc2ccccc2C1	6	-25	0.9	3	1	-3
CCCC(C(=O)NC1CCCC1)N(Cc1ccc2c(c1)OCO2)C(=O)c1snc(C(N)=O)c1N (centres undefined)	97*	8	0	83*	0.2	0
Cc1cc(N2C(=O)C(=O)/C(=C(/O)c3ccc(F)cc3)C2c2cccc(Br)c2)no1 (centres undefined)	20	-2	0.8	61*	0.4	0
CC1C/C(=N\NC(=S)NC(C)C)CC(C)(C)C1 (centres undefined)	88*	-1	0.1	51*	0.5	-2
Cc1ccc(-n2c(C)cc3c2CC(C)(C)CC3=O)cc1C	12	-10	0.9	11	0.9	-2
ON1C(c2ccccc2C(F)(F)F)N(O)[C@H]2CCCC[C@H]21 (some centres undefined)	24	16	0.8	-2	1	-1
COc1ccc(CSCC(=O)Nc2ccc(S(=O)(=O)N3CCCCCC3)cc2)cc1	/	32	/	/	/	2
CC(Sc1ccc(Cl)cc1)C(=O)Nc1ccc(S(=O)(=O)N2CCOCC2)cc1 (centres undefined)	50	/	0.5	62*	0.4	/
CCOC(=O)c1cnc(-n2nc(C)cc2C)nc1N(CC)CC	46	-17	0.5	79*	0.2	0
Cn1c(=O)c2c(-c3ccc(C(C)(C)C)cc3)n(N3CCOCC3)cc2n(C)c1=O	9	53	0.9	-8	1.1	-3
Cc1occc1-c1nnc(SCc2nc3ccccc3c(=O)n2CC#N)n1C	-7	-16	1.1	-8	1.1	0
COC(=O)c1cccc(NC(=O)C(C)N2C(=O)c3ccccc3C2=O)c1 (centres undefined)	48	-27	0.5	98*	0	3
COc1ccc2c(C)cc(SCC(=O)Nc3c(C)n(C)n(-c4ccccc4)c3=O)nc2c1	12	-3	0.9	11	0.9	0
CCN(CC)CCCN1C(=O)c2oc3ccccc3c(=O)c2C1c1cc(OC)ccc1OC (centres undefined)	-13	-16	1.1	-8	1.1	-3
CCCCOC(=O)n1c(SCC(=O)N(CC)CC)nc2ccccc21	39	-16	0.6	86*	0.1	8
Cc1ccc(C2NC(=O)Cc3ccccc32)cc1 (centres undefined)	65*	9	0.3	2	1	0
O=C(Cc1ccccc1)NCCc1cn2ccsc2n1	22	7	0.8	0	1	-2
CCCCOc1ccccc1NC(=O)CC1Nc2ccccc2NC1=O (centres undefined)	26	3	0.7	64*	0.4	10
CCOC(=O)C1CCN(C(=O)CSc2nnc(-c3ccco3)n2-c2ccccc2)CC1	53*	-8	0.5	54*	0.5	-4
Cc1nc2ccccc2c(=O)n1/N=C/c1ccc(N(C)C)cc1	8	-4	0.9	20	0.8	-6
CN1CCN(S(=O)(=O)c2ccc(Cc3ccc(S(=O)(=O)N4CCN(C)CC4)cc3)cc2)CC1	15	-9	0.8	14	0.9	-3
O=[N+]([O-])c1ccccc1/C=N/NC1=NCCCCC1	/	7	/	/	/	2
